About 83,000 compounds went through this panel and 20% of them were active in at least one assay; those are over-represented in the sample as a whole.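 Note: values are percent growth. 100 is the growth of untreated cells, values between 100 and 0 indicate rising inhibition; between -100 and 0 indicates cell death.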 Values without a mark were called inactive. Active and inactive are the calls of the source.
The compounds below were run on MOLT-4 leukemia (assay: NCI-60 one-dose screen, 48 h (100 = growth as untreated, 0 = no growth, -100 = all killed)). Details: 10 µM unless noted.
Experimental: Growth inhibition of the MOLT-4 human tumor cell line is measured as a screen for anti-cancer activity. Cells are grown in 96 well plates and exposed to the test compound for 48 hours. Compounds are tested at a single concentration, which is 10^-5 M for most compounds. The reported endpoint is percent growth (GI% or GIPRCNT), where numbers from 0 - 100% represent growth inhibition, and numbers from -100% - 0 represent cell death. For example, a value of 40 represents 60% growth inhibition. A value of 0 means no net growth occurred over the course of the experiment. A value of -40 indicates 40% of cells at the beginning of the experiment died by the end of the experiment. A value of -100 means all cells are dead at the end of the experiment.
NCI-60 Human Tumor Cell Lines Screen was performed using the standard one-dose NCI protocol, which is described in more detail at https://dtp.cancer.gov/discovery_development/nci-60/default.htm.
Compounds with GIPRCNT values below 10 were considered active. Activity score was based on GIPRCNT using the following formula: […]
Score is 0 for GIPRCNT values of 100 or above, 50 for GIPRCNT values of 0, and 100 for GIPRCNT values of -100.

| Compound | growth |
| --- | --- |
| CCCCn1c(NC(C)=O)c(S(=O)(=O)c2ccccc2)c2nc3ccccc3nc21 | 82.5% |
| O=c1oc2c(cc1-c1ccccc1)c[n+]([O-])c1ccccc21 | 102% |
| C=CCN=c1sc(-c2ccc3ccccc3c2)cn1NC(=O)c1cc2ccc1CCc1ccc(cc1)CC2 | 45.3% |
| c1ccc2cc(Cn3cc(CSc4nc5ccccc5s4)nn3)ccc2c1 | 96.4% |
| CC1(C)CC[C@]2(CO)CC[C@]3(C)[C@](O)([C@H](O)C[C@@H]4[C@@]5(C)CCCNC(C)(C)[C@@H]5CC[C@]43C)[C@@H]2C1 | 46% |
| COc1ccc(C(=O)C/C(=C\c2ccc(O)c(OC)c2)C(=O)NN)cc1 | 87.5% |
| c1cc(OCCN2CCCC2)ccc1CNc1ccc2nc(CCC3CCCCC3)[nH]c2c1 | 9.92% (active) |
| COc1ccc(C2[C@@H](Cl)C(=O)N2c2cc(OC)c(OC)c(OC)c2)cc1Cl (stereo not given in full) | 13.5% |
| CS(=O)(=O)Nc1cc(-c2ccc3ncnc(Nc4ccc(OCc5ccccn5)c(Cl)c4)c3c2)cnc1Cl | -29.5% (active) |
| C1CCC(N2CN3c4nonc4N4CN(C5CCCCC5)CN5c6nonc6N(C2)C3C45)CC1 (stereo not given) | 91.8% |
| O=CN1N=C(c2cccc(Nc3ccnc4cc(Cl)ccc34)c2)CC1c1ccc(Cl)cc1 (stereo not given) | 13.7% |
| Cc1ncc(C(=O)Nc2ccc(CN3CCN(C)CC3)c(C(F)(F)F)c2)cc1C#Cc1cnc(N)c2ccc(C#N)cc12 | 8.65% (active) |
| CCOC(=O)c1[nH]cc2c1CCc1sc(Nc3ccccn3)nc1-2 | 55.2% |
| CCOC(=O)c1nnn(Cc2cc(=O)oc3ccc(O)cc23)c1C | 100% |
| Cc1ccc(S(=O)(=O)c2nc(-c3ccccc3)oc2SCC(N)=O)cc1 | 90.6% |
| Cc1cc2oc(/C=C/c3ccccc3)cc(=O)c2c(C)c1Cl | 62.6% |
| CC1(C)N=C(N)N=C(N)N1c1ccc(S(=O)(=O)Nc2nccs2)cc1 | 103% |
| Cc1oc(-c2ccc(Cl)cc2)nc1C1=NN(C(=O)c2ccncc2)C(c2ccccc2)C1 (stereo not given) | 77.1% |
| COC(=O)c1ccc2cc(OC)c(OC)cc2c1 | 85.8% |
| CN(C)c1ccc([C@@H](C(=O)Nc2cccc([N+](=O)[O-])c2)N(C(=O)c2cc3ccccc3[nH]2)c2cccc([N+](=O)[O-])c2)cc1 | 92% |

| Compound | growth |
| --- | --- |
| CNC(=O)c1cc(Oc2ccc3c(c2)sc2nc(-c4ccc(Cl)c(C(F)(F)F)c4)cn23)ccn1 | 41.6% |
| CC1(C)N=C(N)N=C(N)N1c1cc(Cl)ccc1Cl | 71.1% |
| Clc1ccc2nn3c4ccccc4c(OCCN4CCOCC4)nc3c2c1 | 95.3% |
| COc1ccc(C2C3=C(COC3=O)N(CCO)c3cc4c(cc32)OCO4)cc1OC (stereo not given) | 88.5% |
| Cc1[nH]n(-c2cccc(Cl)c2)c(=O)c1/C=C1\C=c2ccccc2=CC1=O | 44.2% |
| Cc1nn(C)c2ncnc(N/N=C/c3cccc(O)c3O)c12 | 3.79% (active) |
| C[C@@H]1NC(=O)[C@H](Cc2ccccc2)N(Cc2cccnc2)C1=O | 101% |
| O=C(NCCN1CCOCC1)OCc1ccc2c(Cl)cc(Cl)c(O)c2n1 | 57.9% |
| Nc1[nH]nc2nc(-c3ccccc3)n3c4ccccc4nc3c12 | 97.9% |
| O=C1/C(=C/c2c[nH]c(=O)[nH]c2=O)SC(=S)N1Cc1ccccc1 | 103% |
| COc1ccc(OC)c(Nc2nnc(-c3cc(OC)c(OC)c(OC)c3)o2)c1 | 84.1% |
| CC1=C(Cl)C(=O)c2cc(C)ccc2C1=O | 98.1% |
| O=S(=O)(Nc1cc(Sc2nc3ccccc3s2)c(O)c2ccccc12)c1ccc2ccccc2c1 | 59.1% |
| C#CCOc1cccc(Nc2ncnc3cc(NC(=O)CCl)ccc23)c1 | -35.4% (active) |
| COc1cc2c(c(OC)c1OC)C(=O)CC(c1cccc(C(=O)Nc3ccc(C#N)cc3)c1)O2 (stereo not given) | 20% |
| CC1(C)CC[C@]23CC[C@]4(C)[C@H](CC[C@@H]5[C@@]6(C)CCNCC(C)(C)[C@@H]6CC[C@]54C)[C@H]2[C@H]1OC3 | 58.7% |
| C=CC(CC(c1ccccc1)(c1ccccc1)c1ccccc1)N(CC)CC (stereo not given) | 56.2% |
| O=C(NCCCCO)c1cncnc1Nc1ccc2c(ccn2Cc2cccc(F)c2)c1 | 88.3% |
| CCOC(=O)C#Cc1c(C(=O)OCC)nnn1[C@@H]1O[C@H](COC)[C@@H](OC)[C@H]1OC | 58.6% |
| O=C(O)c1cn(C2CC2)c2cc(N3CCN(C(=O)N4CCOCC4)CC3)c(F)cc2c1=O | 117% |

Source: PubChem BioAssay (NCI)
